Source: PubChem BioAssay (NCI)
About 79,000 compounds went through this panel and 15% of them were active in at least one assay; those are over-represented in the sample as a whole. Active and inactive are the calls of the source. Cut-off read from the data, not from the text of the source: active = growth inhibition above about 70%; inactive = the rest.

Assays:
[1] = NCI Yeast Anticancer Drug Screen. Data for the rad50 strain (AID 155);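 note: 0% = growth of vehicle-only cultures of the same strain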; details: S. cerevisiae rad50 strain growth inhibition; at 50.0 µM; stronger effect = higher value
Method in brief: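 DNA repair mutant yeast, compound exposure, growth read-out; inhibition is taken relative to vehicle.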

[2] = NCI Yeast Anticancer Drug Screen. Data for the mec2-1 strain (AID 157); details: S. cerevisiae mec2-1 strain, at 50.0 µM, stronger effect = higher value
Method in brief: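 Mutant yeast (mec2-1) grown with compound; growth inhibition relative to vehicle control reported.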

[3] = NCI Yeast Anticancer Drug Screen. Data for the sgs1 mgt1 strain (AID 161);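 note: 0% = growth of cultures given vehicle only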; details: S. cerevisiae sgs1 mgt1 strain, at 50.0 µM, stronger effect = higher value
Method in brief: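 This yeast growth screen uses a strain with defined DNA-repair lesions; compound-treated growth is compared with vehicle-treated growth.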

[4] = NCI Yeast Anticancer Drug Screen. Data for the cln2 rad14 strain (AID 165);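 note: 0% = growth equal to vehicle treated cultures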; details: S. cerevisiae cln2 rad14 strain, at 50.0 µM, stronger effect = higher value
Method in brief: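 Readout is yeast growth inhibition versus vehicle-treated controls, using a strain with cln2 and rad14 alterations exposed to compound.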

[5] = NCI Yeast Anticancer Drug Screen. Data for the bub3 strain (AID 167); details: S. cerevisiae bub3 mutant strain, at 50.0 µM, stronger effect = higher value
Method in brief: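 In this screen, a yeast mutant lacking normal mitotic checkpoint function is challenged with compound. Relative growth versus vehicle gives the inhibition value.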

[6] = NCI Yeast Anticancer Drug Screen. Data for the mlh1 rad18 strain (AID 175); details: S. cerevisiae mlh1 rad18 strain growth inhibition; at 50.0 µM; stronger effect = higher value
Method in brief: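 Genetically defined yeast (DNA repair-deficient) exposed to compounds; growth inhibition determined relative to vehicle.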

Measured: growth inhibition

Cc1cn(C2CC(O)C(CO)O2)c(=O)[nH]c1=S (stereo unspecified)
inactive: [1] 9.05% | [2] -7.25% | [3] -3.5% | [4] -37.3% | [5] 14.2% | [6] 13.2%

CCOC(=O)/C=C/c1cccc(F)c1
inactive: [1] 19.2% | [2] -5.25% | [3] 7.85% | [4] 12% | [5] 12.2% | [6] 10.5%

CCOC(=O)c1ccc(NCc2ccc3nc(OC)c(OC)nc3c2)cc1
inactive: [1] -5.7% | [2] -20.5% | [3] -13.7% | [4] 14.9% | [5] 6.85% | [6] -19.4%

N/N=C(\C(=O)Nc1ccc(Cl)cc1Cl)C(c1cnc2ccccc2n1)[N+](=O)[O-] (stereo unspecified)
inactive: [1] 12.5% | [2] -21.9% | [3] -3.6% | [4] -20.6% | [5] -9.45% | [6] 0.45%

O=[N+]([O-])c1cc2c(c3nonc13)OCCCCO2
active: [6] 77%
inactive: [1] 5.95% | [2] 25.5% | [3] 47.4% | [4] 23.2% | [5] 23.7%

[O-][N+](=Nc1ccc(Sc2ccccc2)cc1)c1ccc(Sc2ccccc2)cc1
inactive: [1] -4.65% | [2] 2.3% | [3] 19% | [4] -17% | [5] 21.9% | [6] 28.1%

O=C1/C(=C/c2ccccc2)CN(C(=O)CCN2CCOCC2)C/C1=C\c1ccccc1
active: [3] 73% | [6] 86.8%
inactive: [1] 34.2% | [2] 7.15% | [4] 31.6% | [5] 66.8%

Cc1ccc2c(c1O)C(=O)c1ccccc1C2=O
inactive: [1] 35% | [2] 13.1% | [3] -8.8% | [4] -16.9% | [5] 29.7% | [6] 46.5%

NS(=O)(=O)c1ccc(N=Nc2nc3[nH]c(=O)[nH]c(=O)c3[nH]2)cc1
inactive: [1] 22.3% | [2] -9.2% | [3] 3.05% | [4] -4.85% | [5] -7.2% | [6] 18.6%

Cc1ccc(C)c(I)c1
inactive: [1] 7.2% | [2] -3.55% | [3] 6.1% | [4] -9.95% | [5] -2.55% | [6] 14.1%

O=C(O)C1CCCCC1C(=O)Nc1nc2ccccc2[nH]1 (stereo unspecified)
inactive: [1] -18.6% | [2] -17.1% | [3] -12.7% | [4] -16.7% | [5] -57.9% | [6] -10.6%

O=[N+]([O-])c1ccc(/C=C(/c2ccc([N+](=O)[O-])o2)S(=O)(=O)c2ccccc2)o1
active: [1] 86% | [3] 92.1% | [4] 71.1% | [6] 90.2%
inactive: [2] 67.7% | [5] 61%

CC1(C)C=C(C(=O)O)C(C)(C)N1O
inactive: [1] -8.95% | [2] -25.8% | [3] 5.65% | [4] 6.9% | [5] 14.3% | [6] 2.25%

N#CCCn1[nH]c(=O)c(Cl)c(Cl)c1=O
inactive: [1] 6.95% | [2] 4.6% | [3] -3.9% | [4] -6.8% | [5] 4.15% | [6] -3.3%

Cc1ccc2c(N(C)C)cc(N(C)C)nc2c1C
inactive: [1] -0.15% | [2] 4.4% | [3] -9.2% | [4] -48% | [5] -1.1% | [6] 15.5%

Cc1cccc(C)c1NC(=O)C(=O)C(C#N)c1ccccc1Cl (stereo unspecified)
inactive: [1] -13.2% | [2] -47.7% | [3] -10.8% | [4] -1.1% | [5] 4.85% | [6] -11.5%

CS(=O)(=O)CC1=Nc2nnc(CCCCCCCc3nnc4n3C(=O)C(CS(C)(=O)=O)=N4)n2C1=O
inactive: [1] -17% | [2] 5.1% | [3] 5.55% | [4] -12.1% | [5] -5.15% | [6] -7.95%

CNS(=O)(=O)c1ccccc1C(=N)c1ccccc1
inactive: [1] -0.3% | [2] -8.25% | [3] -27.6% | [4] -4.95% | [5] -45.9% | [6] -31.4%

CC(=O)OC1C(=C(Br)Br)C(COC(=O)c2ccccc2)OC1n1cnc2c(NC(=O)c3ccccc3)ncnc21 (stereo unspecified)
inactive: [1] 8.3% | [2] 8.8% | [3] 10.4% | [4] 0.1% | [5] 16.9% | [6] 25.9%

CC(=O)Oc1cccn(C)c1=O
inactive: [1] 18.6% | [2] 19.1% | [3] -6.35% | [4] 24.6% | [5] 32.5% | [6] 21.1%

CCCCCOC(c1cc2c(cc1Br)OCO2)C(C)Br (stereo unspecified)
inactive: [1] 8.9% | [2] 22.1% | [3] 10.8% | [4] 19.4% | [5] 22.8% | [6] 13.5%

Cc1ccc(S(=O)(=O)C(Cl)(SCl)Sc2ccccc2)cc1 (stereo unspecified)
active: [3] 74.9% | [6] 77.9%
inactive: [1] 64% | [2] 41.2% | [4] 47.3% | [5] 46.4%

C/C(=N/Nc1ccc([N+](=O)[O-])cc1[N+](=O)[O-])C1CC2CCC1C2 (stereo unspecified)
inactive: [1] -17.4% | [2] 2.05% | [3] 2.1% | [4] -4.3% | [5] 3% | [6] -16.6%

O=[N+]([O-])c1cccc(N=Cc2ccc(Cl)cc2)c1
inactive: [1] -29.9% | [2] -17.8% | [3] -62.5% | [4] -0.7% | [5] -0.05% | [6] -11.1%

Cc1cc(Cl)cc(C)c1O
inactive: [1] 39.8% | [2] -10.3% | [3] 6.15% | [4] 0.95% | [5] 14.9% | [6] 11.8%

CCOC(=O)C(C)Sc1ncnc2nc[nH]c12 (stereo unspecified)
inactive: [1] -12.8% | [2] 4.4% | [3] -3.15% | [4] 20.9% | [5] 18% | [6] -0.9%

COc1c(F)c(F)c(/C(O)=C\c2nc3ccccc3[nH]c2=O)c(F)c1F
inactive: [1] -19.6% | [2] -22.9% | [3] -17.4% | [4] 13.6% | [5] -2.05% | [6] -11.3%

CC(=O)N1Cc2c(nc[nH]c2=O)C1C (stereo unspecified)
inactive: [1] -8.05% | [2] 27.4% | [3] -7.6% | [4] 14.9% | [5] 5.2% | [6] 0.45%

COC(=O)C1OC(O[C@H]2CC[C@]3(C)[C@H]4CC=C5[C@@H]6CC(C)(C)CC[C@]6(C(=O)OC)CC[C@@]5(C)[C@]4(C)CC[C@H]3C2(C)C)C(O)C(O)C1O (stereo partly specified)
inactive: [1] 5.45% | [2] -8.4% | [3] 2.05% | [4] 5.85% | [5] 23.6% | [6] 15.1%

CCCN=C(N)NC#N
inactive: [1] 16.9% | [2] 0.8% | [3] -2.4% | [4] 7.85% | [5] -16.6% | [6] 15.1%

Cc1ccc(N=Nc2ccc(C)cc2NC(=O)CCl)cc1
inactive: [1] -17.7% | [2] -15.8% | [3] -21.9% | [4] -21.9% | [5] 3.2% | [6] -15.2%

Cc1cc2c(SCc3ccccc3Cl)nc(N)nc2nc1C
inactive: [1] 15.7% | [2] 12.3% | [3] 5.65% | [4] -35% | [5] -12.6% | [6] 31.6%

COc1c(Br)cc(Br)cc1Br
inactive: [1] -1.45% | [2] -5.7% | [3] 14.2% | [4] -47.1% | [5] -10.8% | [6] 6.05%

CCOC(=O)/C(C#N)=C/c1ccc(O)c(OC)c1
inactive: [1] 30.4% | [2] -8.5% | [3] 4.95% | [4] 14.5% | [5] 12.6% | [6] 23.3%

CC(CC#N)=C(c1ccccc1)c1ccccc1
inactive: [1] 17.4% | [2] 18.9% | [3] 14% | [4] 16% | [5] -12.8% | [6] -5.05%

Cc1ccc(NC(=S)/N=C/c2c(O)[nH]c(=O)[nH]c2=O)c(C)c1
inactive: [1] -9.4% | [2] -20.4% | [3] -15.8% | [4] -4.85% | [5] -24.5% | [6] 2.05%

O=C(O)c1cc(CC2Cc3cc4c(cc3C2=O)CCC4)cc2c1CCC2 (stereo unspecified)
inactive: [1] -27.4% | [2] -30.1% | [3] -21.6% | [4] 6.05% | [5] -18.8% | [6] -21.8%

CC1(C)CC2(C)NCCN2C(=S)N1 (stereo unspecified)
inactive: [1] 3.25% | [2] 2.3% | [3] 15.8% | [4] 12.2% | [5] -5.45% | [6] -7.8%

COc1ccc(C2c3cc4c(cc3OC(N3CCOCC3)C2C)OCO4)c(OC)c1OC (stereo unspecified)
inactive: [1] 2.45% | [2] 5.4% | [3] 14% | [4] -1.1% | [5] 11.8% | [6] 21.7%

C=CC1OCC2(CO1)COC(C=C)OC2 (stereo unspecified)
inactive: [1] 12.4% | [2] -11.7% | [3] 2.4% | [4] -7.55% | [5] -12.4% | [6] 2.75%

CN(C)CCN1C(=O)CC[C@@]2(C)C1=CC[C@@H]1[C@@H]2CC[C@@]2(C)[C@H]1CC[C@]2(C)O
inactive: [1] -21.7% | [2] -12.8% | [3] -18.6% | [4] -11.1% | [5] -0.1% | [6] -9.15%
